# Results as given in paper PMC11006913.
# Where a chain is given by its changes, count along the chain named.
# Legend:
# Assay in all cases: PBM; 200 nM protein, PBS
# Conditions in all cases: dsDNA, one strand shown
# [1] = target: ALX4 (Homo sapiens, UniProt Q9H161 200-286)
# [2] = target: T1, PAX4 (Homo sapiens, UniProt O43316 9-242, R200K)
# T1 sequence: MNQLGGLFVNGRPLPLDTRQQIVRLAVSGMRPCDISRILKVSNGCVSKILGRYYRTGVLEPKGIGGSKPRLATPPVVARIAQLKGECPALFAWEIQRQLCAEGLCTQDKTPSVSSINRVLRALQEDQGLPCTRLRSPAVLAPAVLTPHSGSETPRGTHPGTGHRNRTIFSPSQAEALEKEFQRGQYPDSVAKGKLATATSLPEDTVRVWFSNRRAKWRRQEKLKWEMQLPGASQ
# [3] = target: T2, PAX4 (Homo sapiens, UniProt O43316 9-242)
# T2 sequence: T1 sequence with K192R
# [4] = target: ALX4 (Homo sapiens, UniProt Q9H161 200-286, Q225E)
# ALX4 (Homo sapiens, UniProt Q9H161 200-286, Q225E), sequence (Q9H161 200-286 Q225E): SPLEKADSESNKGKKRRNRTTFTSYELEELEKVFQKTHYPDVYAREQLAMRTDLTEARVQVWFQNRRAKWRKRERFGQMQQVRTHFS
# [5] = target: ALX1 (Homo sapiens, UniProt Q15699 118-204, L144V)
# ALX1 (Homo sapiens, UniProt Q15699 118-204, L144V), sequence (Q15699 118-204 L144V): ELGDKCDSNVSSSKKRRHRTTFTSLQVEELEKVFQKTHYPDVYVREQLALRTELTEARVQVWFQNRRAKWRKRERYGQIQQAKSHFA
# [6] = target: ALX3 (Homo sapiens, UniProt O95076 139-225, N203Q)
# ALX3 (Homo sapiens, UniProt O95076 139-225, N203Q), sequence (O95076 139-225 N203Q): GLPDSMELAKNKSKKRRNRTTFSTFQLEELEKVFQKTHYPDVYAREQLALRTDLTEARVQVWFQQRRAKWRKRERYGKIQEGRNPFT
# [7] = target: T3, PAX4 (Homo sapiens, UniProt O43316 9-242, R200Q)
# T3 sequence: T1 sequence with K192Q
# [8] = target: ALX1 (Homo sapiens, UniProt Q15699 118-204, L144R)
# ALX1 (Homo sapiens, UniProt Q15699 118-204, L144R), sequence (Q15699 118-204 L144R): as the sequence (Q15699 118-204 L144V) above, with V27R counted along it
# [9] = target: T4, PAX4 (Homo sapiens, UniProt O43316 9-242, F177V)
# T4 sequence: T1 sequence with F169V, K192R
# [10] = target: ALX3 (Homo sapiens, UniProt O95076 139-225)
# ALX3 (Homo sapiens, UniProt O95076 139-225), sequence (O95076 139-225): as the sequence (O95076 139-225 N203Q) above, with Q65N counted along it
# [11] = target: T5, PAX4 (Homo sapiens, UniProt O43316 9-242, F177Y)
# T5 sequence: T1 sequence with F169Y, K192R
# [12] = target: ALX3 (Homo sapiens, UniProt O95076 139-225, L168Q)
# ALX3 (Homo sapiens, UniProt O95076 139-225, L168Q), sequence (O95076 139-225 L168Q): as the sequence (O95076 139-225 N203Q) above, with L30Q, Q65N counted along it
# [13] = target: ALX3 (Homo sapiens, UniProt O95076 139-225, L168V)
# ALX3 (Homo sapiens, UniProt O95076 139-225, L168V), sequence (O95076 139-225 L168V): as the sequence (O95076 139-225 N203Q) above, with L30V, Q65N counted along it
# [14] = target: T6, PAX4 (Homo sapiens, UniProt O43316 9-242, R227W)
# T6 sequence: T1 sequence with K192R, R219W
# [15] = target: ALX3 (Homo sapiens, UniProt O95076 139-225, N203S)
# ALX3 (Homo sapiens, UniProt O95076 139-225, N203S), sequence (O95076 139-225 N203S): as the sequence (O95076 139-225 N203Q) above, with Q65S counted along it
# [16] = target: PRRX1 (Homo sapiens, UniProt P54821 80-166, F113S)
# PRRX1 (Homo sapiens, UniProt P54821 80-166, F113S), sequence (P54821 80-166 F113S): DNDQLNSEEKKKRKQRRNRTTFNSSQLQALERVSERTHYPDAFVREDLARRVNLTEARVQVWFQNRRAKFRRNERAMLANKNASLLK
# [17] = target: PRRX1 (Homo sapiens, UniProt P54821 80-166)
# PRRX1 (Homo sapiens, UniProt P54821 80-166), sequence (P54821 80-166): as the sequence (P54821 80-166 F113S) above, with S34F counted along it
# [18] = target: HOXB6 (Homo sapiens, UniProt P17509 132-218, K202E)
# HOXB6 (Homo sapiens, UniProt P17509 132-218, K202E), sequence (P17509 132-218 K202E): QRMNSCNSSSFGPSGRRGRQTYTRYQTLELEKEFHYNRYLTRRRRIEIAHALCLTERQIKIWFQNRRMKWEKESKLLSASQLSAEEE
# [19] = target: HOXB6 (Homo sapiens, UniProt P17509 132-218)
# HOXB6 (Homo sapiens, UniProt P17509 132-218), sequence (P17509 132-218): as the sequence (P17509 132-218 K202E) above, with E71K counted along it
# [20] = target: T7, NKX2-6 (Homo sapiens, UniProt A6NCS4 118-204, R150C)
# T7 sequence: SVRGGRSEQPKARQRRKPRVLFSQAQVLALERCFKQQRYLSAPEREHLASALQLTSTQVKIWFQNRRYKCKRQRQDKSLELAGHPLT
# [21] = target: MSX2 (Homo sapiens, UniProt P35548 130-214, R199I)
# MSX2 (Homo sapiens, UniProt P35548 130-214, R199I), sequence (P35548 130-214 R199I): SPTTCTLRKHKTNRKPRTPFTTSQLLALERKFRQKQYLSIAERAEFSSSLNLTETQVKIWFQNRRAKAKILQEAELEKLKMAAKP
# [22] = target: MSX2 (Homo sapiens, UniProt P35548 130-214)
# MSX2 (Homo sapiens, UniProt P35548 130-214), sequence (P35548 130-214): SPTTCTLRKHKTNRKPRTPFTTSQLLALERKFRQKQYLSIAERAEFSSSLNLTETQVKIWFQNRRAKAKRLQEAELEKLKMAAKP
# [23] = target: MSX2 (Homo sapiens, UniProt P35548 130-214, F161Y)
# MSX2 (Homo sapiens, UniProt P35548 130-214, F161Y), sequence (P35548 130-214 F161Y): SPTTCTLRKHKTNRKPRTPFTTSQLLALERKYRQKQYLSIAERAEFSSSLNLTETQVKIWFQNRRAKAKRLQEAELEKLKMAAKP
# ALX4 (Homo sapiens, UniProt Q9H161 200-286), sequence (Q9H161 200-286): as the sequence (Q9H161 200-286 Q225E) above, with E26Q counted along it
sequence,measurement,setting,value
CCCATAAC,binding signal,[1],"9.61 upbm affinity estimate (log intensity, higher = more binding, comparable within an allelic series)"
AAATTAAC,binding signal,[1],"13.5 upbm affinity estimate (log intensity, higher = more binding, comparable within an allelic series)"
same,binding signal,[2],"11.6 upbm affinity estimate (log intensity, higher = more binding, comparable within an allelic series)"
same,binding signal,[3],"12.2 upbm affinity estimate (log intensity, higher = more binding, comparable within an allelic series)"
same,binding signal,[4],"12.7 upbm affinity estimate (log intensity, higher = more binding, comparable within an allelic series)"
same,binding signal,[5],"11.4 upbm affinity estimate (log intensity, higher = more binding, comparable within an allelic series)"
same,binding signal,[6],"8.36 upbm affinity estimate (log intensity, higher = more binding, comparable within an allelic series)"
same,binding signal,[7],"11.9 upbm affinity estimate (log intensity, higher = more binding, comparable within an allelic series)"
same,binding signal,[8],"11.1 upbm affinity estimate (log intensity, higher = more binding, comparable within an allelic series)"
same,binding signal,[9],"10.5 upbm affinity estimate (log intensity, higher = more binding, comparable within an allelic series)"
same,binding signal,[10],"12.2 upbm affinity estimate (log intensity, higher = more binding, comparable within an allelic series)"
same,binding signal,[11],"10.9 upbm affinity estimate (log intensity, higher = more binding, comparable within an allelic series)"
same,binding signal,[12],"10.3 upbm affinity estimate (log intensity, higher = more binding, comparable within an allelic series)"
same,binding signal,[13],"9.64 upbm affinity estimate (log intensity, higher = more binding, comparable within an allelic series)"
same,binding signal,[14],"10.9 upbm affinity estimate (log intensity, higher = more binding, comparable within an allelic series)"
same,binding signal,[15],"8.57 upbm affinity estimate (log intensity, higher = more binding, comparable within an allelic series)"
CAACATTA,binding signal,[1],"10.5 upbm affinity estimate (log intensity, higher = more binding, comparable within an allelic series)"
GAGCACCC,binding signal,[1],"7.99 upbm affinity estimate (log intensity, higher = more binding, comparable within an allelic series)"
same,binding signal,[16],"9.2 upbm affinity estimate (log intensity, higher = more binding, comparable within an allelic series)"
same,binding signal,[4],"8.37 upbm affinity estimate (log intensity, higher = more binding, comparable within an allelic series)"
same,binding signal,[17],"9.01 upbm affinity estimate (log intensity, higher = more binding, comparable within an allelic series)"
AATGGCCT,binding signal,[1],"10.3 upbm affinity estimate (log intensity, higher = more binding, comparable within an allelic series)"
CTATAATA,binding signal,[1],"11.6 upbm affinity estimate (log intensity, higher = more binding, comparable within an allelic series)"
same,binding signal,[4],"10.8 upbm affinity estimate (log intensity, higher = more binding, comparable within an allelic series)"
ATAAGCAC,binding signal,[1],"9.96 upbm affinity estimate (log intensity, higher = more binding, comparable within an allelic series)"
same,binding signal,[4],"9.46 upbm affinity estimate (log intensity, higher = more binding, comparable within an allelic series)"
GCAGACCC,binding signal,[1],"7.9 upbm affinity estimate (log intensity, higher = more binding, comparable within an allelic series)"
same,binding signal,[4],"8.2 upbm affinity estimate (log intensity, higher = more binding, comparable within an allelic series)"
ATTACGAA,binding signal,[1],"11.4 upbm affinity estimate (log intensity, higher = more binding, comparable within an allelic series)"
same,binding signal,[4],"10.3 upbm affinity estimate (log intensity, higher = more binding, comparable within an allelic series)"
CATCAATC,binding signal,[1],"10.6 upbm affinity estimate (log intensity, higher = more binding, comparable within an allelic series)"
same,binding signal,[18],"9.69 upbm affinity estimate (log intensity, higher = more binding, comparable within an allelic series)"
same,binding signal,[19],"10.5 upbm affinity estimate (log intensity, higher = more binding, comparable within an allelic series)"
AACGACAT,binding signal,[1],"9.98 upbm affinity estimate (log intensity, higher = more binding, comparable within an allelic series)"
same,binding signal,[4],"9.4 upbm affinity estimate (log intensity, higher = more binding, comparable within an allelic series)"
CCACCGGC,binding signal,[1],"8.04 upbm affinity estimate (log intensity, higher = more binding, comparable within an allelic series)"
same,binding signal,[18],"8.97 upbm affinity estimate (log intensity, higher = more binding, comparable within an allelic series)"
same,binding signal,[4],"7.94 upbm affinity estimate (log intensity, higher = more binding, comparable within an allelic series)"
same,binding signal,[20],"9.32 upbm affinity estimate (log intensity, higher = more binding, comparable within an allelic series)"
same,binding signal,[21],"9.39 upbm affinity estimate (log intensity, higher = more binding, comparable within an allelic series)"
same,binding signal,[6],"7.68 upbm affinity estimate (log intensity, higher = more binding, comparable within an allelic series)"
same,binding signal,[22],"9.41 upbm affinity estimate (log intensity, higher = more binding, comparable within an allelic series)"
same,binding signal,[10],"7.64 upbm affinity estimate (log intensity, higher = more binding, comparable within an allelic series)"
same,binding signal,[12],"7.76 upbm affinity estimate (log intensity, higher = more binding, comparable within an allelic series)"
same,binding signal,[13],"7.67 upbm affinity estimate (log intensity, higher = more binding, comparable within an allelic series)"
same,binding signal,[23],"9.32 upbm affinity estimate (log intensity, higher = more binding, comparable within an allelic series)"
same,binding signal,[15],"7.64 upbm affinity estimate (log intensity, higher = more binding, comparable within an allelic series)"
same,binding signal,[19],"8.83 upbm affinity estimate (log intensity, higher = more binding, comparable within an allelic series)"
CCTCGAAC,binding signal,[1],"8.02 upbm affinity estimate (log intensity, higher = more binding, comparable within an allelic series)"
same,binding signal,[16],"9.46 upbm affinity estimate (log intensity, higher = more binding, comparable within an allelic series)"
same,binding signal,[4],"8.29 upbm affinity estimate (log intensity, higher = more binding, comparable within an allelic series)"
same,binding signal,[17],"9.07 upbm affinity estimate (log intensity, higher = more binding, comparable within an allelic series)"
CTTCCCGC,binding signal,[1],"8.12 upbm affinity estimate (log intensity, higher = more binding, comparable within an allelic series)"
same,binding signal,[18],"9.12 upbm affinity estimate (log intensity, higher = more binding, comparable within an allelic series)"
same,binding signal,[4],"8.22 upbm affinity estimate (log intensity, higher = more binding, comparable within an allelic series)"
same,binding signal,[19],"9.02 upbm affinity estimate (log intensity, higher = more binding, comparable within an allelic series)"
ATAATACA,binding signal,[1],"11.1 upbm affinity estimate (log intensity, higher = more binding, comparable within an allelic series)"
same,binding signal,[4],"10.4 upbm affinity estimate (log intensity, higher = more binding, comparable within an allelic series)"
ACAGCTCT,binding signal,[1],"8.24 upbm affinity estimate (log intensity, higher = more binding, comparable within an allelic series)"
same,binding signal,[4],"8.19 upbm affinity estimate (log intensity, higher = more binding, comparable within an allelic series)"
CATGGGGG,binding signal,[1],"7.84 upbm affinity estimate (log intensity, higher = more binding, comparable within an allelic series)"
same,binding signal,[4],"7.96 upbm affinity estimate (log intensity, higher = more binding, comparable within an allelic series)"
CGATATAA,binding signal,[1],"10.2 upbm affinity estimate (log intensity, higher = more binding, comparable within an allelic series)"
same,binding signal,[4],"9.67 upbm affinity estimate (log intensity, higher = more binding, comparable within an allelic series)"
GAGGACCC,binding signal,[1],"7.88 upbm affinity estimate (log intensity, higher = more binding, comparable within an allelic series)"
same,binding signal,[16],"9.19 upbm affinity estimate (log intensity, higher = more binding, comparable within an allelic series)"
same,binding signal,[4],"7.98 upbm affinity estimate (log intensity, higher = more binding, comparable within an allelic series)"
same,binding signal,[17],"9.51 upbm affinity estimate (log intensity, higher = more binding, comparable within an allelic series)"
CCGTCCCC,binding signal,[1],"8.07 upbm affinity estimate (log intensity, higher = more binding, comparable within an allelic series)"
same,binding signal,[4],"8.31 upbm affinity estimate (log intensity, higher = more binding, comparable within an allelic series)"
CGACATCC,binding signal,[1],"7.95 upbm affinity estimate (log intensity, higher = more binding, comparable within an allelic series)"
same,binding signal,[4],"8.23 upbm affinity estimate (log intensity, higher = more binding, comparable within an allelic series)"
CTCTAGGA,binding signal,[1],"8.21 upbm affinity estimate (log intensity, higher = more binding, comparable within an allelic series)"
same,binding signal,[4],"8.12 upbm affinity estimate (log intensity, higher = more binding, comparable within an allelic series)"
CCATTATC,binding signal,[1],"11.3 upbm affinity estimate (log intensity, higher = more binding, comparable within an allelic series)"
same,binding signal,[4],"10.2 upbm affinity estimate (log intensity, higher = more binding, comparable within an allelic series)"
